# Screens deposited in PubChem BioAssay by Sanford-Burnham Center for Chemical Genomics.
# tim23-1 inh – inhibits growth of tim23-1 mutant yeast; hit rate 1.3% among 330,000; inhibition, % at 20 µM; S. cerevisiae tim23-1 growth, BacTiter-Glo luminescence, 24 h;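 active = growth inhibition of the mutant yeast at or above 50%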;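 note: temperature-sensitive mutant grown at 25 °C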
# tim10-1 inh – inhibits growth of tim10-1 mutant yeast; S. cerevisiae tim10-1 ts strain growth, BacTiter-Glo, 24 h; inhibition, % at 20 µM; hit rate 2.2% among 330,000;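 active = inhibition of at least 40%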;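 note: mutant grown at 25 °C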
# TIM10 inh – TIM10 yeast growth inhibition | hit rate 1.4% among 330,000 | S. cerevisiae TIM10 strain growth, BacTiter-Glo luminescence, 24 h | inhibition, % at 10 µM | AID 463195;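 active = inhibition of 40% or more at the single tested concentration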;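 note: wild-type TIM10 isogenic control strain grown at permissive 25 °C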
# MPTP inh – permeability transition pore inhibition; isolated mouse mitochondria, Ca2+ swelling absorbance, 30 min; inhibition, % at 10 µM; hit rate 1.4% among 360,000; AID 602449;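 active = inhibition of 50% or more, scaled per plate between neutral and stimulator controls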
# Mdm2-MdmX inh – inhibitors of human Mdm2/MdmX interaction; hit rate 3% among 330,000; O15151+Q00987; inhibition, % at 8 µM; AID 485346; SaOS-2 split-luciferase Mdm2/MdmX complementation, luminescence;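 active = inhibition of at least 50% at 8 µM in the primary screen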
# tim10-1 conf – tim10-1 yeast growth inhibition, confirmed; shares compounds with tim10-1 inh; S. cerevisiae tim10-1 ts strain growth, BacTiter-Glo, 24 h; inhibition, % at 20 µM; hit rate 56% among 7,400;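 active = inhibition of yeast growth at or above a set limit in either of two repeat tests at 20 µM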;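 note: tim10-1 mutant grown at permissive 25 °C to find synthetic lethal compounds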
# Numbers stand for hits; 0 = inactive; - = no result shown. The list is not random: actives were taken first. Their share in the collection is about 6.3%.
SMILES,tim23-1 inh,tim10-1 inh,TIM10 inh,MPTP inh,Mdm2-MdmX inh,tim10-1 conf
Cc1cc2nc(-c3ccc[nH]c3=O)[nH]c2cc1C,0,47,0,0,0,35
N/C(=N\OC(=O)CCCc1ccccc1)c1ccccc1Cl,0,50,0,0,0,59
Cc1ccc(C)c(N2CCN(S(=O)(=O)c3ccc4c(c3)NC(=O)CS4)CC2)c1,0,46,0,0,0,0
Nc1nc(=O)n(C2CCC(CO)O2)cc1F (stereo unspecified),-,-,-,0,-,-
COc1cccc(Cn2cc(-c3cccc(C(F)(F)F)c3)nn2)c1,0,41.9,0,0,0,0
Cc1coc(C)c1C(=O)CC1(O)C(=O)N(CCc2ccccc2)c2ccccc21 (stereo unspecified),0,44,0,0,0,34
CC(C)(C)C(=O)Nc1nnc(SCc2ccc(F)cc2)s1,0,49.9,0,0,0,44.3
O=C(Nc1ccc(S(=O)(=O)Nc2ncccn2)cc1)C12CC3CC(CC(Cl)(C3)C1)C2,0,0,0,0,0,-
Cc1nn2c(NCCCn3ccnc3)cc(C(C)C)nc2c1-c1ccccc1,0,0,0,0,0,-
CC1(C(=O)NS(=O)(=O)c2ccc(C#N)cc2)CCN1C(=O)Cc1ccc(-c2ccccc2)cc1 (stereo unspecified),-,-,-,0,-,-
Cc1ccc(NC(=O)C(C)N2C(=O)C3C4CC(C(Br)C4Br)C3C2=O)cc1 (stereo unspecified),0,48,0,0,0,32
O=C(CCN1C(=O)S/C(=C\c2ccccc2)C1=O)N1CCOCC1,0,52.4,0,0,0,0
Cc1ccc2[nH]c3c(c2c1)CN(C(=O)CN1c2ccc(F)cc2CCC1C)CC3 (stereo unspecified),0,42.7,0,0,0,37.6
O=C(COc1ccc(Cl)cc1)N1CCN(S(=O)(=O)c2cc(F)ccc2F)CC1,-,-,-,0,-,-
O=C(NCc1cccnc1)c1cc(C2CCCCN2S(=O)(=O)c2cccc3cccnc23)on1 (stereo unspecified),-,-,-,0,-,-
N#CC1=C(N)SC(N)=C(C#N)C1c1ccnc2ccccc12,0,0,0,0,0,-
O=C(OCc1ccccc1)N1CCC2CC1c1ccc(N3CCN(Cc4ccc5c(c4)OCO5)CC3)cc12 (stereo unspecified),-,-,-,0,-,-
C=CCOCCN1C(=O)C2C(c3ccccc3)C=CC(c3ccccc3)C2C1=O (stereo unspecified),0,41.2,0,0,0,0
Cc1c(C)c2ccc(OCC(=O)Nc3cccnc3)c(C)c2oc1=O,0,0,0,0,0,-
CCC(=O)N1CCC1(C)C(=O)Nc1ccc(OC)c(OC)c1 (stereo unspecified),-,-,-,0,-,-
Cc1ccc(S(=O)(=O)NC(=O)C2(C)CCN2C(=O)c2ccccc2)nc1 (stereo unspecified),-,-,-,0,-,-
O=S1(=O)CC(N2CCCC2)CN1Cc1cn(Cc2ccc(Cl)cc2)nn1 (stereo unspecified),-,-,-,0,-,-
c1ccc(COc2cccc(-c3cc4nc(NCc5cccs5)ccn4n3)c2)cc1,-,-,-,0,-,-
O=c1nc(/C=C/c2ccc(-c3ccc(F)cc3)o2)cc(C(F)(F)F)[nH]1,0,47,0,-,0,31
Clc1ccccc1OCc1nnc(-c2ccccc2Br)o1,0,48.6,0,0,0,34.2
SMILES,tim23-1 inh,tim10-1 inh,TIM10 inh,MPTP inh,Mdm2-MdmX inh,tim10-1 conf
O=C(CCN1C(=O)S/C(=C\c2ccccc2)C1=O)N1CCCCC1,0,44.1,0,0,0,39.1
C=CCC1Cc2c(cccc2[N+](=O)[O-])C(CC=C)N1 (stereo unspecified),0,49,0,0,0,0
CC1(C)C[C@H](O)[C@]2(CO)CC[C@]3(C)C(=CCC4[C@@]5(C)CC[C@H](O)C(C)(C)C5CC[C@]43C)[C@@H]2C1 (stereo partly specified),0,0,0,0,0,-
O=C(CC[C@H]1O[C@@H](n2ccc(=O)[nH]c2=O)[C@H](O)[C@@H]1O)N[C@H](Cc1ccccc1)C(=O)NC1CCCCC1,-,-,-,0,-,-
CCOC(=O)/C(C#N)=C/c1cccc(C)c1,-,-,-,0,-,-
CCN(CC)S(=O)(=O)c1ccc2oc(C(=O)NCc3ccc(F)cc3)c(C)c2c1,0,43.5,0,0,0,39.0
O=C(NN1C(=O)/C(=C/c2cc([N+](=O)[O-])ccc2O)SC1=S)c1ccccc1O,0,0,0,-,0,-
C#C[C@]1(O)CC[C@H]2[C@@H]3CCC4=CC(=O)CC[C@@H]4[C@H]3CC[C@@]21C,0,0,0,0,0,-
Cc1nc(-c2ccc(S(=O)(=O)Nc3ccccc3C)cc2)co1,0,0,0,0,0,-
O=C(OC1CCCCC1=O)c1cccc(S(=O)(=O)N2CCCCC2)c1 (stereo unspecified),0,43.4,0,0,0,0
